Compound activity from PubChem.
MLLE-PAM2 inh = blocks PAM2 peptide binding to the PABP1 MLLE domain. P11940. 0.36% of 360,000 active. GST-MLLE / FITC-PAM2 fluorescence polarization. AID 588489. inhibition, % at 20 µM; in the data active means inhibition above about 35%, passing the limit was not always enough
eIF4H inh = inhibitors of RNA binding by human eIF4H. Q15056. eIF4H fluorescence polarization binding assay. inhibition, % at 35 µM. 0.94% of 290,000 active. AID 2012;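 further: calls also rest on retests at 20 µM and on dose response follow-up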
PABP FP inh = blocks human PABP binding to poly(A) RNA; calls only at 35 µM; fluorescence polarization; P11940; 1% of 290,000 active;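 further: calls also rest on retests at 20 µM and on dose response follow-up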
eIF4E-4G inh = eIF4E/eIF4G interaction inhibition in translation initiation | P63073+Q04637 | TR-FRET eIF4E-eIF4GI(517-606) binding, 2 h | inhibition, % at 21.7 µM | 0.37% of 220,000 active | AID 782;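 active means inhibition above about 30%, limit read from the data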
Hits are given with their value. The list is not random: actives were taken first. Their share in the collection is about 1.5%. Unless noted, how the calls were made is not given here.

COc1cc(CNc2ncnc3c2ncn3[C@H]2CN(CCc3ccccc3)C[C@@H](CO)O2)cc(OC)c1OC was read as MLLE-PAM2 inh inactive.
`O=C(C1CC(c2cccc(Br)c2)=NO1)N1CCc2ccccc2C1` (configuration not stated) gave MLLE-PAM2 inh inactive, eIF4H inh 53, PABP FP inh inactive and eIF4E-4G inh inactive.
Screening COc1cccc(-n2c(O)c(C=NCc3ccccn3)c3ccccc3c2=O)c1 returned MLLE-PAM2 inh inactive, eIF4H inh inactive, PABP FP inh inactive and eIF4E-4G inh inactive.
Screening CSc1ncnc2c1ncn2CCCN1CCN(Cc2cccc3ccccc23)CC1 returned MLLE-PAM2 inh inactive.
Screening O=c1c2ccccc2c(C=NCc2ccccn2)c(O)n1-c1ccccc1 returned MLLE-PAM2 inh inactive, eIF4H inh 90.2, PABP FP inh active and eIF4E-4G inh inactive.
Screening COc1cccc(Cn2c3ccc(NC(=O)Cc4ccccc4C)cc3c(=O)n2C)c1 returned MLLE-PAM2 inh inactive.
Cc1ccccc1-n1c(O)cc(=O)[nH]c1=S was read as MLLE-PAM2 inh inactive, eIF4H inh 53, PABP FP inh inactive and eIF4E-4G inh inactive.
Screening CCOc1ccc(-c2ccc(SCC(=O)Nc3nnc(CC)s3)nn2)cc1 returned MLLE-PAM2 inh inactive, eIF4H inh inactive, PABP FP inh inactive and eIF4E-4G inh inactive.
Screening COc1nnc(-c2ccccc2)s1 returned MLLE-PAM2 inh 38.8, eIF4H inh inactive, PABP FP inh inactive and eIF4E-4G inh inactive.
For CC1=C(C(=O)N(C)C)CC(CC(=O)NC(c2ccccc2)c2ccccc2)C(=O)N1Cc1ccc(F)cc1 (configuration not stated) the results were MLLE-PAM2 inh inactive.
`CCN(CC(=O)NCc1ccc(Cl)cc1)C(=O)NCc1ccc(Cl)cc1` gave MLLE-PAM2 inh inactive, eIF4H inh inactive and PABP FP inh inactive.
`Cc1csc(NC(=O)c2c(O)c3cccc4c3n(c2=O)CCC4)n1` gave eIF4H inh inactive and PABP FP inh inactive.
Screening O=C(N=Nc1c(O)[nH]c2ccc([N+](=O)[O-])cc12)c1cc(-c2ccccc2Cl)nc2ccccc12 returned MLLE-PAM2 inh inactive, eIF4H inh inactive, PABP FP inh inactive and eIF4E-4G inh 34.
`Cc1cccc(C)c1OCC(=O)N/N=C/c1cc2c(cc1[N+](=O)[O-])OCO2` gave MLLE-PAM2 inh inactive, eIF4H inh inactive, PABP FP inh inactive and eIF4E-4G inh inactive.
Screening Cc1ccc(-c2csc3nc(CN(C)Cc4ccccc4)[nH]c(=O)c23)cc1 returned MLLE-PAM2 inh inactive, eIF4H inh 98, PABP FP inh active and eIF4E-4G inh inactive.
`O=c1cc(O)c(-c2ccc(Cl)c(Cl)c2)c(Cl)[nH]1` gave MLLE-PAM2 inh inactive, eIF4H inh 82, PABP FP inh active and eIF4E-4G inh inactive.
Screening N#Cc1c(NC(=O)c2ccco2)sc2c1CCC2 returned MLLE-PAM2 inh inactive, eIF4H inh 73.9 and PABP FP inh active.
For COc1ccc(Sc2ccc(/C=C3\C(=O)NN(c4ccccc4)C3=O)o2)cc1 the results were MLLE-PAM2 inh inactive, eIF4H inh inactive, PABP FP inh inactive and eIF4E-4G inh inactive.
`CCC1(c2ccccc2)NC(=S)N(c2ccc(C)c(C)c2)N1` (configuration not stated) gave MLLE-PAM2 inh inactive, eIF4H inh inactive, PABP FP inh inactive and eIF4E-4G inh 52.
`CC(CS(=O)(=O)c1ccc2c(c1)NC(=O)CS2)C(=O)N1CCN(c2cccc(Cl)c2)CC1` (configuration not stated) gave MLLE-PAM2 inh inactive, eIF4H inh 74 and PABP FP inh active.
For O=C(/C=C/c1ccc(Br)o1)Nc1nccs1 the results were MLLE-PAM2 inh inactive, eIF4H inh 57, PABP FP inh active and eIF4E-4G inh inactive.
Oc1ccc(Br)cc1C=Nc1cccn2cc(-c3ccccc3)nc12 was read as MLLE-PAM2 inh 39.8, eIF4H inh inactive, PABP FP inh inactive and eIF4E-4G inh inactive.
`CCN(CC(O)CON=C1c2ccccc2-c2ccccc21)S(=O)(=O)c1ccc(C)cc1` (configuration not stated) gave MLLE-PAM2 inh inactive, eIF4H inh 80.0, PABP FP inh active and eIF4E-4G inh inactive.
For O=C(CN1C(=O)/C(=C/c2ccco2)SC1=S)Nc1ccc(C(=O)O)c(O)c1 the results were MLLE-PAM2 inh inactive, eIF4H inh 91.5 and PABP FP inh active.
`CCOc1cc(N2CCOCC2)c(OCC)cc1NCC(=O)N1CCN(Cc2ccccc2)CC1` gave MLLE-PAM2 inh inactive, eIF4H inh inactive, PABP FP inh inactive and eIF4E-4G inh inactive.
For COc1ccc(Cl)cc1CN1CCN(c2nc(C)cc(C)c2C#N)CC1 the results were MLLE-PAM2 inh inactive, eIF4H inh 45.9, PABP FP inh active and eIF4E-4G inh inactive.
Screening COc1ccc(Cn2nnnc2C(c2cc3ccc(OC)cc3[nH]c2=O)N2CCC(C)CC2)cc1 (configuration not stated) returned MLLE-PAM2 inh inactive, eIF4H inh inactive, PABP FP inh inactive and eIF4E-4G inh inactive.
Screening Cc1c(C(=O)OCCOC(C)C)[nH]c2c1C(=O)CC(c1ccco1)C2 (configuration not stated) returned MLLE-PAM2 inh inactive, eIF4H inh 59, PABP FP inh inactive and eIF4E-4G inh inactive.
Screening CCCCCC(=O)NC(NC(=S)Nc1ccc(S(N)(=O)=O)cc1)C(Cl)(Cl)Cl (configuration not stated) returned MLLE-PAM2 inh inactive, eIF4H inh 61.1, PABP FP inh active and eIF4E-4G inh inactive.
CN1CCN(C2=C(Cl)C(=O)N(Cc3ccccc3)C2=O)CC1 was read as MLLE-PAM2 inh inactive, eIF4H inh 89.0, PABP FP inh active and eIF4E-4G inh inactive.
For C[C@H](CO)N1C[C@H](C)[C@@H](CN(C)S(=O)(=O)c2cccc(C#N)c2)OCc2cnnn2CCCC1=O the results were MLLE-PAM2 inh inactive.
CCC(C(=O)NC(C)CCc1ccco1)n1nc(C)n2c(cc3occc32)c1=O (configuration not stated) was read as MLLE-PAM2 inh inactive, eIF4H inh inactive, PABP FP inh inactive and eIF4E-4G inh 50.
Screening CCCCNC(=O)c1ccc2nc(CC)c(N(C)Cc3cccs3)n2c1 returned MLLE-PAM2 inh inactive.
`CCN(CC(=O)NCc1ccc(Cl)cc1)C(=O)CNS(=O)(=O)c1ccc(NC(C)=O)cc1` gave MLLE-PAM2 inh 41, eIF4H inh inactive and PABP FP inh inactive.
O=C(CSc1nnc(Cc2cc(=O)[nH]c(=O)[nH]2)n1-c1ccc(Cl)cc1)NC1CCCC1 was read as MLLE-PAM2 inh inactive, eIF4H inh 62.4, PABP FP inh active and eIF4E-4G inh inactive.
Screening CCCc1nnc(NC(=O)c2c(O)c3cccc4c3n(c2=O)CCC4)s1 returned eIF4H inh 95.9 and PABP FP inh active.
`CC1(OC(=O)C2CCCC2)C(=O)C=C2C=C(c3ccsc3)OC=C2C1=O` (configuration not stated) gave MLLE-PAM2 inh inactive, eIF4H inh inactive, PABP FP inh inactive and eIF4E-4G inh inactive.
Screening CC(Nc1nc(-c2ccc(F)cc2)cs1)c1nc2cc(Cl)c(Cl)cc2n1CCCO (configuration not stated) returned MLLE-PAM2 inh inactive.
Screening O=C1NC(=S)N/C1=C/c1cccn1-c1ccc([N+](=O)[O-])cc1 returned MLLE-PAM2 inh inactive, eIF4H inh 84, PABP FP inh active and eIF4E-4G inh inactive.
For Cc1cc(C(=O)N2CCC2(C)C(=O)Nc2ccc3[nH]ncc3c2)nn1C (configuration not stated) the results were MLLE-PAM2 inh inactive.
